Measurements reported in PubChem BioAssay AID588856 (National Center for Advancing Translational Sciences (NCATS), 2011).
The campaign covered roughly 410,000 compounds. About 3,100 (0.76%) were called active. The call rests on the fitted dose curve; in most records, active means well fitted cell-killing curve with a large enough effect; inactive means no such curve, though single readings can be large or run the other way. What follows is part of a selection rich in actives, with near analogues and random picks from the rest.
Potency means the concentration at half of the fitted maximal effect.

Assay: qHTS for Inhibitors of TGF-b: Cytotox Counterscreen
Conditions: HepG2 CAGA-GFP viability, ATP luminescence, 18 h; series mostly up to 46.1 µM; activity change, negative = cytotoxicity: at the top concentration
Method in brief: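 CellTiter-Glo luminescence gave cytotoxicity after 18 hours at 37 degrees C. The cells were HepG2 CAGA-GFP in 1% FBS DMEM, stimulated with 500 pg/mL TGF-beta after compound addition. %Activity was normalised to no-cell wells (complete cell-killing) and DMSO (no toxicity), and curves were fitted and classified.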
For `COC(=O)c1ccc(NC(=O)c2cc(S(=O)(=O)N3CCC(C)CC3)cn2C)cc1`, the “activity change, negative = cytotoxicity” value was 21.6% (inactive).
For `COc1ccc2c(c1)c(=O)c(C(=O)c1ccccc1)cn2CC(=O)Nc1ccc2c(c1)OCCO2`, the “activity change, negative = cytotoxicity” value was -1.84% (inactive).
In the case of `CCN(CC)c1ccc(NC(=O)CN2CCN(CC(=O)Nc3ccc(Cl)cc3)CC2)cc1`, the “activity change, negative = cytotoxicity” value was -5.25% (inactive).
With `CN(Cc1ccccc1)CC(O)COc1ccc(CNCc2cc3ccccc3s2)cc1` (stereo unspecified) the Potency was 11.2 µM (active).
For `CN(C)c1ccc(/C=c2\[nH]c(=O)/c(=C/c3ccc(N(C)C)cc3)[nH]c2=O)cc1`, the “activity change, negative = cytotoxicity” value was -29.3% (inactive).
In the case of `Cc1ccc(-c2cnc(C(O)c3cc(Cl)cc(Cl)c3)[nH]2)cc1` (stereo unspecified), the “activity change, negative = cytotoxicity” value was -54.9% (inactive).
For `CC(=O)c1c(C)n(S(=O)(=O)c2ccc(Cl)cc2)c2ccc(NS(=O)(=O)c3ccc(Cl)cc3)cc12`, the “activity change, negative = cytotoxicity” value was -0.945% (inactive).
For `CCn1c2ccccc2c2cc(NC(=O)COc3ccc(C)cc3C)ccc21`, the “activity change, negative = cytotoxicity” value was -50.6% (inactive).
With `COc1ccc(CCNC(=O)c2ccc(-n3c(C)cc4c3CCCC4)cc2)cc1OC` the “activity change, negative = cytotoxicity” value was -3.09% (inactive).
With `COc1ccc(Cl)cc1NC(=O)CN(C)Cc1ccc(OC)c(OC)c1` the “activity change, negative = cytotoxicity” value was 4.42% (inactive).
In the case of `S=c1[nH]c(=S)c2n[nH]nc2[nH]1`, the “activity change, negative = cytotoxicity” value was 26.9% (inactive).
In the case of `CCCS(=O)(=O)c1ncc(Cl)c(C(=O)Nc2scc(-c3ccccc3)c2C(=O)OCC)n1`, the Potency was 11.2 µM (active).
With `COc1ccc(-c2nc(=N)sn2-c2ccccc2)cc1` the “activity change, negative = cytotoxicity” value was -21.3% (inactive).
With `OC(c1ccc(F)cc1)c1ncc(-c2cccc(C(F)(F)F)c2)[nH]1` (stereo unspecified) the “activity change, negative = cytotoxicity” value was -24.7% (inactive).
For `CCCCCCn1nnc2sc(-c3ccccc3)cc2c1=O`, the “activity change, negative = cytotoxicity” value was -3.47% (inactive).
With `CCN(CC)c1ccc(/C=C/c2c(C)cnc3ccc(C)cc23)cc1` the “activity change, negative = cytotoxicity” value was -6.37% (inactive).
With `COc1ccc(C2=Nn3c(nnc3-c3ccccc3OC)SC2)cc1OC1CCCC1` the Potency was 17.8 µM (active).
In the case of `CN1c2ccc(Cl)cc2-c2nc(SCC(=O)Nc3cc(F)ccc3F)ncc2S1(=O)=O`, the “activity change, negative = cytotoxicity” value was -5.61% (inactive).
With `CCc1nnc(NS(=O)(=O)c2ccc(N=Cc3c(C)[nH]n(-c4ccc(C)cc4)c3=O)cc2)s1` the Potency was 8.91 µM (active).
For `CCOC(=O)c1c(NC(=O)/C(C#N)=C/c2ccccc2)sc2c1CCC2`, the “activity change, negative = cytotoxicity” value was -1.32% (inactive).
In the case of `CCCC(=O)Nc1cc2nn(-c3ccccc3)nc2cc1C`, the “activity change, negative = cytotoxicity” value was -0.861% (inactive).
With `Cc1cccc(Nc2nc(C)nc(N)c2S(=O)(=O)c2ccccc2)c1` the “activity change, negative = cytotoxicity” value was 1.59% (inactive).
For `Cc1cccc(-n2ncc(C(=O)N3CCC(C)CC3)c2C2CCN(C(=O)OC(C)(C)C)CC2)c1`, the “activity change, negative = cytotoxicity” value was -2.29% (inactive).
In the case of `CCOC(=O)c1c(NC(=O)c2ccc(S(=O)(=O)N3CCCC(C)C3)cc2)sc2c1CCN(C(C)C)C2` (stereo unspecified), the Potency was 10 µM (active).
With `Cc1cccc(CCNC(=O)c2ccc3c(c2)nc2n3CCC(C)C2)c1` (stereo unspecified) the “activity change, negative = cytotoxicity” value was -12.9% (inactive).
For `COc1ccc(-c2nc3ccc(C(=O)NCc4ccc(C)cc4)cc3nc2-c2ccc(OC)cc2)cc1`, the “activity change, negative = cytotoxicity” value was -7.45% (inactive).
For `O=C(CN1CCOc2ccccc21)N1CCC(Cc2ccccc2)CC1`, the “activity change, negative = cytotoxicity” value was -39.2% (inactive).
With `Cc1ccc(C)c(N2CCN(Cc3nnc(-c4ccccc4)o3)CC2)c1` the “activity change, negative = cytotoxicity” value was -23.8% (inactive).
For `Cc1cccc(OCC(O)CN2CCN(CCN3C(=O)c4cccc5cccc(c45)C3=O)CC2)c1C` (stereo unspecified), the Potency was 12.6 µM (active).
In the case of `COc1ccc(N2C(=O)CS(=O)(=O)C23C(=O)N(Cc2ccc(C)cc2)c2ccccc23)cc1Cl` (stereo unspecified), the “activity change, negative = cytotoxicity” value was -3.21% (inactive).
For `COc1ccc(-c2nc(CN3CCC(C(=O)NCc4ccccc4)CC3)c(C)o2)cc1OC`, the “activity change, negative = cytotoxicity” value was -2.01% (inactive).
With `Cc1ccc2nc(N3CCN(c4cccc(Cl)c4)CC3)c3nnnn3c2c1` the “activity change, negative = cytotoxicity” value was -18.5% (inactive).
With `SCc1nc2ccc(Cl)cc2[nH]1` the “activity change, negative = cytotoxicity” value was -19.2% (inactive).
For `CCCN(CCC)CCNC(=O)Cn1cnc2sc(C)c(S(=O)(=O)N3CCC(C)CC3)c2c1=O`, the “activity change, negative = cytotoxicity” value was -6.18% (inactive).
For `CCOc1ccc(-c2nonc2NC(=O)c2oc3ccc(C)cc3c2C)cc1OCC`, the “activity change, negative = cytotoxicity” value was -1.46% (inactive).
In the case of `CCOC(=O)c1c(NC(=O)c2cc(-c3ccc(Cl)cc3)on2)sc2c1CCCC2`, the “activity change, negative = cytotoxicity” value was -9.58% (inactive).
In the case of `CC(C)Nc1nc(NCCOc2ccccc2Cl)c2sccc2n1`, the “activity change, negative = cytotoxicity” value was -68.9% (inactive).
For `Cc1ccc(/C=N/NC(=O)COc2ccccc2-c2ccccc2)cc1`, the Potency was 10 µM (active).
In the case of `COc1ccc(/C=C/c2noc(-c3ccccc3O)n2)cc1OC`, the “activity change, negative = cytotoxicity” value was -11.5% (inactive).
With `CCN(CC)c1nc(C#N)nc(OC)n1` the “activity change, negative = cytotoxicity” value was -19.5% (inactive).
With `O=C(Nc1ccc2c(c1)OCCO2)C(c1ccc(F)cc1)N1CCCCC1` (stereo unspecified) the “activity change, negative = cytotoxicity” value was -14.5% (inactive).
With `COc1ccc(NC(=O)CSc2nccn2C2CCCC2)cc1OC` the “activity change, negative = cytotoxicity” value was -6.86% (inactive).
For `Cn1c(=O)c(=O)n(C)c2cc(NC(=O)c3ccccc3Br)ccc21`, the “activity change, negative = cytotoxicity” value was -19.5% (inactive).
With `Cc1cccc(-n2ncc(C(=O)N3CCN(c4ccc(Cl)cc4)CC3)c2C2CCN(C(=O)OC(C)(C)C)CC2)c1` the “activity change, negative = cytotoxicity” value was -1.13% (inactive).
With `Cn1c(SCC(=O)Nc2cccc(NC(=O)c3cccs3)c2)nnc1-c1ccncc1` the “activity change, negative = cytotoxicity” value was -3.92% (inactive).
In the case of `CCCCN1C(=O)c2[nH]nc(-c3ccccc3O)c2C1c1cccc(OCc2ccccc2)c1` (stereo unspecified), the Potency was 14.1 µM (active).
With `CCc1ccc(OCCCn2c(CCCNC(=O)C3CCCCC3)nc3ccccc32)cc1` the “activity change, negative = cytotoxicity” value was -4.77% (inactive).
With `Cc1cccc(N2CCN(C(=O)c3ccc4c(c3)CCN4S(=O)(=O)c3ccccc3)CC2)c1C` the “activity change, negative = cytotoxicity” value was -10.4% (inactive).
With `CCN(CCCCOC(=O)c1ccc(OC)c(OC)c1)C(C)Cc1ccc(OC)cc1` (stereo unspecified) the “activity change, negative = cytotoxicity” value was -27.6% (inactive).
For `Cc1csc(NCC(=O)c2c[nH]c3ccccc23)n1`, the “activity change, negative = cytotoxicity” value was 2.96% (inactive).
With `O=[N+]([O-])c1c(NCCO)cc(Sc2nc3ccccc3s2)c2nonc12` the Potency was 15.8 µM (active).
